In all, about 5,500 compounds went through this assay and about 2,000 (36%) were called active. Another 18% or so got no clear call; they are omitted. Rule as the data show it: active = normalized growth mostly below about 0.91 (no sharp cut-off); inconclusive = no clear call, values can overlap the other calls; inactive = mostly above about 0.92. The list shows a part of the results.
Assay: chemical genetic growth profiling, strain panel (AID 1159580);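 also: tested at 20 µM; growth read once vehicle control cultures reached saturation at 30 °C; 1 = growth at the plate median or of vehicle wells; lower values mean less growth of the strain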
Conditions: growth OD

Measured: normalized growth

Oc1ccc2c(c1)OCC1(O)Cc3cc(O)c(O)cc3C21 (configuration not stated)
inactive: S. cerevisiae deletion strains, locus YJL187C, strain SWE1, active compounds read low 1.02 | S. cerevisiae deletion strains, locus YJR066W, strain TOR1, active compounds read low 0.906 | S. cerevisiae deletion strains, locus YKL009W, strain mrt4, active compounds read low 1.03 | S. cerevisiae deletion strains, locus YKL068W, active compounds read low 0.997 | S. cerevisiae deletion strains, locus YKL085W, strain MDH1 (second series), active compounds read low 0.978 | S. cerevisiae deletion strains, locus YKL085W, strain MDH1, active compounds read low 0.978 | S. cerevisiae deletion strains, locus YKL160W, strain elf1, active compounds read low 1.02 | S. cerevisiae deletion strains, locus YKR001C, strain vps1, active compounds read low 1.03 | S. cerevisiae deletion strains, locus YKR026C, strain gcn3, active compounds read low 1.04 | S. cerevisiae deletion strains, locus YKR091W, strain srl3, active compounds read low 1.02 | S. cerevisiae deletion strains, locus YLL001W, strain dnm1, active compounds read low 1.03 | S. cerevisiae deletion strains, locus YLL026W, active compounds read low 1.02 | S. cerevisiae deletion strains, locus YLL041C, strain sdh2, active compounds read low 1.02 | S. cerevisiae deletion strains, locus YLR027C, strain aat2, active compounds read low 1.01 | S. cerevisiae deletion strains, locus YLR039C, strain RIC1, active compounds read low 0.991 | S. cerevisiae deletion strains, locus YLR058C, strain SHM2, active compounds read low 0.959 | S. cerevisiae deletion strains, locus YLR102C, strain apc9, active compounds read low 0.991 | S. cerevisiae deletion strains, locus YLR113W, strain HOG1, active compounds read low 1.05 | S. cerevisiae deletion strains, locus YLR221C, strain rsa3, active compounds read low 1.02 | S. cerevisiae deletion strains, locus YLR258W, strain gsy2, active compounds read low 1.03 | S. cerevisiae deletion strains, locus YLR262C, strain YPT6 (second series), active compounds read low 1.04 | S. cerevisiae deletion strains, locus YLR268W, strain sec22, active compounds read low 1.05 | S. cerevisiae deletion strains, locus YLR320W, strain mms22, active compounds read low 1.04 | S. cerevisiae deletion strains, locus YLR342W, strain FKS1 (second series), active compounds read low 1.05 | S. cerevisiae deletion strains, locus YLR342W, strain FKS1, active compounds read low 1.03 | S. cerevisiae deletion strains, locus YLR357W, strain rsc2, active compounds read low 1.03 | S. cerevisiae deletion strains, locus YLR370C, strain arc18, active compounds read low 1.02 | S. cerevisiae deletion strains, locus YLR371W, strain rom2, active compounds read low 0.988 | S. cerevisiae deletion strains, locus YLR384C, strain iki3, active compounds read low 1.02 | S. cerevisiae deletion strains, locus YLR418C, strain cdc73, active compounds read low 0.991 | S. cerevisiae deletion strains, locus YML016C, strain PPZ1, active compounds read low 0.997 | S. cerevisiae deletion strains, locus YML032C, strain rad52, active compounds read low 1.05 | S. cerevisiae deletion strains, locus YML120C, strain ndi1, active compounds read low 1.03 | S. cerevisiae deletion strains, locus YML124C, strain tub3, active compounds read low 0.999 | S. cerevisiae deletion strains, locus YMR058W, strain fet3, active compounds read low 1.02 | S. cerevisiae deletion strains, locus YMR078C, strain ctf18, active compounds read low 0.988 | S. cerevisiae deletion strains, locus YMR125W, strain sto1, active compounds read low 1.04 | S. cerevisiae deletion strains, locus YMR129W, active compounds read low 1.02 | S. cerevisiae deletion strains, locus YMR205C, strain PFK2, active compounds read low 1.06 | S. cerevisiae deletion strains, locus YMR223W, strain ubp8, active compounds read low 0.981 | S. cerevisiae deletion strains, locus YMR231W, strain pep5, active compounds read low 1 | S. cerevisiae deletion strains, locus YMR307W, strain GAS1, active compounds read low 1.11 | S. cerevisiae deletion strains, locus YNL067W, strain RPL9B, active compounds read low 0.959 | S. cerevisiae deletion strains, locus YNL071W, strain lat1, active compounds read low 1.03 | S. cerevisiae deletion strains, locus YNL128W, strain TEP1, active compounds read low 0.983 | S. cerevisiae deletion strains, locus YNL183C, strain NPR1, active compounds read low 0.948 | S. cerevisiae deletion strains, locus YNL209W, strain ssb2, active compounds read low 1.01 | S. cerevisiae deletion strains, locus YNL233W, strain BNI4, active compounds read low 1 | S. cerevisiae deletion strains, locus YNL248C, strain rpa49, active compounds read low 1.03 | S. cerevisiae deletion strains, locus YNL250W, strain rad50, active compounds read low 0.957 | S. cerevisiae deletion strains, locus YNL271C, strain bni1, active compounds read low 0.983 | S. cerevisiae deletion strains, locus YNL298W, strain CLA4, active compounds read low 0.996 | S. cerevisiae deletion strains, locus YNL307C, strain MCK1, active compounds read low 0.994 | S. cerevisiae deletion strains, locus YNL322C, strain KRE1 (second series), active compounds read low 1.02 | S. cerevisiae deletion strains, locus YNL322C, strain KRE1, active compounds read low 0.981 | S. cerevisiae deletion strains, locus YNR049C, strain mso1, active compounds read low 1.02 | S. cerevisiae deletion strains, locus YNR052C, strain pop2, active compounds read low 0.959 | S. cerevisiae deletion strains, locus YOL006C, strain TOP1, active compounds read low 1.18 | S. cerevisiae deletion strains, locus YOL012C, strain htz1 0.665 | S. cerevisiae deletion strains, locus YOL147C, strain pex11, active compounds read low 1 | S. cerevisiae deletion strains, locus YOR001W, strain rrp6, active compounds read low 1.04 | S. cerevisiae deletion strains, locus YOR061W, strain CKA2, active compounds read low 1.03 | S. cerevisiae deletion strains, locus YOR069W, strain VPS5, active compounds read low 1 | S. cerevisiae deletion strains, locus YOR070C, strain gyp1, active compounds read low 1.01 | S. cerevisiae deletion strains, locus YOR080W, strain dia2, active compounds read low 1.01 | S. cerevisiae deletion strains, locus YOR083W, strain WHI5, active compounds read low 1.02 | S. cerevisiae deletion strains, locus YOR106W, strain vam3, active compounds read low 1.05 | S. cerevisiae deletion strains, locus YOR136W, strain idh2, active compounds read low 1.01 | S. cerevisiae deletion strains, locus YOR144C, strain elg1, active compounds read low 1.01 | S. cerevisiae deletion strains, locus YOR184W, strain ser1, active compounds read low 1.09 | S. cerevisiae deletion strains, locus YOR231W, strain MKK1, active compounds read low 1.01 | S. cerevisiae deletion strains, locus YOR265W, strain rbl2, active compounds read low 1.02 | S. cerevisiae deletion strains, locus YOR270C, strain vph1, active compounds read low 1.16 | S. cerevisiae deletion strains, locus YOR290C, strain snf2, active compounds read low 1.04 | S. cerevisiae deletion strains, locus YOR316C, strain cot1, active compounds read low 0.986 | S. cerevisiae deletion strains, locus YPL051W, strain arl3, active compounds read low 1.01 | S. cerevisiae deletion strains, locus YPL055C, strain LGE1, active compounds read low 1.06 | S. cerevisiae deletion strains, locus YPL078C, strain atp4, active compounds read low 1.03 | S. cerevisiae deletion strains, locus YPL106C, strain sse1, active compounds read low 0.99 | S. cerevisiae deletion strains, locus YPL240C, strain hsp82, active compounds read low 1.02 | S. cerevisiae deletion strains, locus YPL256C, strain CLN2, active compounds read low 0.995 | S. cerevisiae deletion strains, locus YPR119W, strain clb2, active compounds read low 0.978 | S. cerevisiae deletion strains, locus YPR141C, strain kar3, active compounds read low 0.964 | S. cerevisiae deletion strains, locus YPR163C, strain tif3, active compounds read low 0.996 | S. cerevisiae deletion strains, locus YPR167C, strain met16, active compounds read low 0.992 | S. cerevisiae deletion strains, strain wtn01, active compounds read low 1.02 | S. cerevisiae strains, strain wild type, active compounds read low 1.03

From PubChem BioAssay AID1159580 (chemical genetic matrix, 2015)
